In PubChem BioAssay:
The source made the active and inactive calls.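 Rule for the calls, unless noted: active = inhibition at or above 50% at 10 µM; inactive = inhibition below 50%.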

Tests used:
[1] = inhibitors of TNFa-induced NFkB p65 translocation, primary screen, imaging, HUVEC, MLSMR starter and 10KST1 sets (AID 438;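 active = inhibition above 20% together with a positive visual image hit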;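 note: compound added about 3h40 before a 20 min TNFalpha stimulation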;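 for inhibition: signal is the nuclear over cytoplasmic p65 intensity ratio per well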); conditions: HUVEC TNFa-induced p65 nuclear translocation; cell count: measured here: nuclei count (cytotoxicity indicator), at 2.08 µM; inhibition: at 2 µM, stronger effect = higher value, 0% TNFa-plus-vehicle, 100% no-TNFa wells
[2] = inhibitors of mutant huntingtin aggregation, primary screen, imaging, exon1htt(103Q)mCFP cells, high-content imaging (AID 483;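 active = visual image review flags a hit and inhibition of aggregation exceeds 20%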;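 note: compound exposure lasted 3 days before fixation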;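 for nuclei count: percent of the per-plate median nuclei count of sample wells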); conditions: exon1htt(103Q)mCFP cell line, aggregate imaging, at 2 µM; inhibition of aggregation: stronger effect = higher value; nuclei count: measured here: cell count, toxicity
[3] = inhibitors of E-selectin induction by TNFa, primary screen, imaging, HUVEC, immunofluorescence, MLSMR starter and 10KST1 sets (AID 487;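 active = visually confirmed hit in the image check and inhibition above 20%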;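 for inhibition: signal is fraction of cell area covered by stained E-selectin grains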;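 for nuclei count: 100% = median nuclei count of all wells on the same plate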); conditions: HUVEC TNFalpha-induced E-selectin immunofluorescence imaging, at 2 µM; inhibition: stronger effect = higher value; nuclei count: measured here: cell number, toxicity
[4] = target: Voltage-gated potassium channel subunit beta-2 (Rattus norvegicus) (UniProt P62483); test: KvBeta enzyme negative modulators, primary screen, biochemical, NADPH fluorescence (AID 622;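 active = fluorescence slope higher than the sample average by over 3 SD, cut at about -0.22 in these data, passing the limit was not always enough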;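 note: slope of raw intensity against log time taken from 70 to 1610 s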); conditions: recombinant KvBeta, 4-cyanobenzaldehyde reduction, at 10 µM, stronger effect = higher value
Sequence of Voltage-gated potassium channel subunit beta-2 (Rattus norvegicus) (P62483 whole entry, looked up): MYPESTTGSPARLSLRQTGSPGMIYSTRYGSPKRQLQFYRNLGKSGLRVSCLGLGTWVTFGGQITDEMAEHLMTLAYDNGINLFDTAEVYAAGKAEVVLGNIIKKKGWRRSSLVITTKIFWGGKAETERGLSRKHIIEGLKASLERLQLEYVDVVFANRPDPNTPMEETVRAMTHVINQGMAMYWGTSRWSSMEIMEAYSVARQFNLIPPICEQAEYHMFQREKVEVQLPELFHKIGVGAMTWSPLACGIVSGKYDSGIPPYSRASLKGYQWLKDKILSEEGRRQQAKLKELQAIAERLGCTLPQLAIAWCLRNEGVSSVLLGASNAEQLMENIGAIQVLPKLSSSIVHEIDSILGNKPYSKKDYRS

[5] = target: Voltage-gated potassium channel subunit beta-2 (Rattus norvegicus) (UniProt P62483); test: KvBeta positive modulators, primary screen, biochemical, NADPH fluorescence (AID 623;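 active = NADPH fluorescence slope more negative than the mean of all samples by about 3 SD, 99.7% confidence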;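 note: fluorescence intensity change per second fitted from 20 to 320 s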); conditions: Recombinant KvBeta, NADPH fluorescence decrease slope, 10 min; at 10 µM; stronger effect = lower value
[6] = target: Alpha-2C adrenergic receptor (Homo sapiens) (UniProt P18825); test: modulators of alpha2C/GIRK thallium flux, primary screen, cell-based, HEK293 alpha2C/GIRK1/2 (AID 624;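 active = fluorescence slope after compound addition differing from the mean of all screened samples at 99.7% confidence, in either direction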;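 note: slope of fluorescence ratio to pre-addition baseline per second over 15 to 24 s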); conditions: thallium flux BTC fluorescence, at 10 µM, actives lie on both sides
Sequence of Alpha-2C adrenergic receptor (Homo sapiens) (P18825 whole entry, looked up): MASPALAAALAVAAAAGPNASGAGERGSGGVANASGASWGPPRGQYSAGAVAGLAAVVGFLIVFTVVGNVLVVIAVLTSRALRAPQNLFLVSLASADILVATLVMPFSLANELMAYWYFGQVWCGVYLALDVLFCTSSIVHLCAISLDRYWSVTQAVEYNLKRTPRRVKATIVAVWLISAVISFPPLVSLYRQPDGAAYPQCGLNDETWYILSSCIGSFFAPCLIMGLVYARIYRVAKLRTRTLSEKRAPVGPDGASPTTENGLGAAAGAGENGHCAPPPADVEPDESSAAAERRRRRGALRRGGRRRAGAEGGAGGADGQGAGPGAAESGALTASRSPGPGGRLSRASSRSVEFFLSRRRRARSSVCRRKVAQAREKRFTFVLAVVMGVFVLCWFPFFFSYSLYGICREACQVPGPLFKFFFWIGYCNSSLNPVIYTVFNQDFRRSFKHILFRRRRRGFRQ

[7] = inhibitors of Sendai virus-induced IRF3 signaling, primary screen, TLR/RLR signaling modifier project, cell-based, Sendai virus stimulus, luciferase, 10K MLSCN set (AID 602276); conditions: HEK293 RL24 IRF3 luciferase reporter, at 10 µM, stronger effect = higher value;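 note: firefly luciferase from ISG56 promoter only with Renilla not read in this screen; 0% = Sendai virus plus DMSO and 100% = medium plus DMSO without virus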
[8] = inhibitors of poly I:C-induced TLR3 signaling, primary screen, cell-based, poly I:C stimulus, luciferase, 10K MLSCN set (AID 602277;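 active = inhibition of the reporter signal at or above 50%; inactive = inhibition below 50%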); conditions: HEK293-TLR3 RL24 IRF3 luciferase reporter, at 10 µM, stronger effect = higher value

| Structure (SMILES) | cell count [1] | inhibition [1] | inhibition of aggregation [2] | nuclei count [2] | inhibition [3] | nuclei count [3] | fluorescence slope [4] | NADPH fluorescence slope [5] | slope [6] | inhibition [7] | inhibition [8] |
| --- | --- | --- | --- | --- | --- | --- | --- | --- | --- | --- | --- |
| O=C(Oc1ccc2c(c1)CCC2)N1CCOCC1 | 360 | 5.5% (inactive) | 6.4% (inactive) | 88.2% | 21.8% (inactive) | 81.4% | -0.393 (inactive) | 8.5e-06 (inactive) | 0.00612 (inactive) | -63.8% (inactive) | -185% (inactive) |
| O=C(Cn1cnc2c(cnn2-c2ccc(F)cc2)c1=O)N1CCN(c2ccccc2)CC1 | 341 | -6% (inactive) | -0.4% (inactive) | 90.7% | -79.8% (inactive) | 108% | -0.506 (inactive) | -2.6e-06 (inactive) | 0.00638 (inactive) | 4.22% (inactive) | 8.47% (inactive) |
| CC(=O)n1nc(-c2ccco2)nc1SCc1ccccc1 | 573 | 2.8% (inactive) | 25.1% (inactive) | 100% | -122% (inactive) | 94.1% | -0.599 (inactive) | 1.3e-05 (inactive) | 0.00839 (inactive) | -22.5% (inactive) | -108% (inactive) |
| O=C(CCN1C(=O)c2ccccc2C1=O)Nc1ccc(F)cc1 | 442 | 4.9% (inactive) | -0.3% (inactive) | 117% | 14.4% (inactive) | 109% | -0.375 (inactive) | 4.4e-06 (inactive) | 0.00394 (inactive) | 9.91% (inactive) | 13.8% (inactive) |
| Cc1cccc(NC(=O)CC2NC3CCCCC3NC2=O)c1 (stereo not drawn) | 384 | -4.8% (inactive) | -8.2% (inactive) | 81% | 6.9% (inactive) | 106% | -0.358 (inactive) | -2.9e-05 (inactive) | 0.00297 (inactive) | 13.5% (inactive) | 14.2% (inactive) |
| CCOc1ccc(CCN2C(=O)C3C4C=CC(C4)C3C2=O)cc1OCC (stereo not drawn) | 626 | 2.9% (inactive) | -33.6% (inactive) | 134% | -51.4% (inactive) | 112% | -0.551 (inactive) | -1.1e-05 (inactive) | 0.00791 (inactive) | 16.8% (inactive) | 36.6% (inactive) |
| Cc1nc2oc3c(NCc4ccccn4)ncnc3c2c2c1COC(C)(C)C2 | 366 | -2.9% (inactive) | 2.7% (inactive) | 78.1% | -75.4% (inactive) | 117% | -0.431 (inactive) | -4.2e-06 (inactive) | 0.00661 (inactive) | 9.92% (inactive) | 12.7% (inactive) |
| CCOC(=O)N1CCN(C(=O)COc2cc(=O)n(C)c3ccccc23)CC1 | 341 | 1.7% (inactive) | -0.1% (inactive) | 94.2% | 1.7% (inactive) | 118% | -0.565 (inactive) | 4.1e-05 (inactive) | 0.00524 (inactive) | -5.65% (inactive) | -23.1% (inactive) |
